Screening results deposited in PubChem BioAssay by National Center for Advancing Translational Sciences (NCATS).
SARS PLP yeast: inhibitors of SARS-CoV papain-like protease in yeast; S. cerevisiae expressing SARS-CoV PLpro, growth rescue; 330,000 compounds, 0.19% hits; Potency, µM (titrated, usually from 32.9 µM), inactives show at the top dose activity, positive = growth rescue, hits mostly activators; AID 485353; calls by dose curve; note: 0% is about no effect; nearly all actives have a fitted effect of over 55% in size
Pf growth 96h: P. falciparum growth inhibition at 96 hours; P. falciparum luciferase reporter growth, 96 h; Potency, µM (series often up to 28.7 µM), without a hit: top-dose activity change, negative = inhibition, actives largely listed as inhibitors; 320,000 compounds, 6.9% hits; AID 504834; note: % is set by controls: 0 for no effect and ±100 for the full control effect
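Two-generation exposure (96 h) targets delayed-death phenotype. Reporter parasites carrying integrated firefly luciferase, in red cells at 2% hematocrit and 0.05% parasitemia final, kept at 37 C, 5% CO2; luminescence loss indicates inhibition.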
Pf growth 48h: inhibits P. falciparum growth in the first generation, 48 h. P. falciparum luciferase growth in erythrocytes, 48 h. Potency, µM (top dose mostly 28.7 µM), for inactives: top-dose activity change, negative = inhibition, actives largely listed as inhibitors. 310,000 compounds, 5.9% hits. AID 504832; note: % is set by controls: 0 for no effect and ±100 for the full control effect
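Erythrocytes infected with P. falciparum carrying an integrated firefly luciferase reporter (2% hematocrit, 0.1% parasitemia final) were exposed to compounds in RPMI 1640 with 0.5% Albumax at 37 C, 5% CO2. Growth inhibition was scored as reduced luminescence.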
HCV inhibitor: blocks hepatitis C virus; 340,000 compounds, 3.4% hits; Huh7.5.1 HCVcc-Cre infection, luciferase reporter, 44 h; Potency, µM (top dose mostly 41.8 µM), for inactives: at the top dose activity change, negative = inhibition, actives largely listed as inhibitors; note: % is set by controls: 0 for no effect and ±100 for the full control effect
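Luciferase read-out (15 sec integration) after a 15 min room-temperature substrate step quantifies HCVcc-Cre infection. Cells, 1,000 per well, had compound added 4 h post-plating, then virus at ~0.5 moi, and were cultured 44 h.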
NS1 function inh: influenza NS1 inhibition | Potency, µM (titrated, usually from 46.1 µM), for the others: at the top dose activity, positive = more growth | 270,000 compounds, 0.4% hits | AID 2326; calls by dose curve; note: actives are rising curves; nearly all actives have a fitted effect of over 50% in size
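Growth recovery, yeast-based: influenza A NS1 expressed in S. cerevisiae causes slow growth, and suppressors are detected by OD600. The parent strain without NS1 is used as positive control.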
AMA1-RON2 inh: AMA1-RON2 (P. falciparum) interaction inhibition | AlphaScreen AMA1-biotinylated RON2 peptide binding | Potency, µM (doses to about 58.2 µM), for the others: at the highest dose activity change, negative = inhibition, most hits filed as inhibitors | 360,000 compounds, 0.2% hits;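 note: 0% = vehicle wells and -100% = peptide control; nearly all actives have a fitted effect of over 45% in size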
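AMA1 (3D7) with his tag at 25 nM final met compounds first, then biotinylated RON2 peptide at 25 nM; detection used donor plus acceptor beads, 10 µg/mL apiece, read by AlphaScreen after 30 min at room temperature.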
Active calls of the source: *; [ ] = remark or other dose. Hits are enriched below; roughly 12% of the tested compounds scored in any of these assays. Unless noted, calls come from the whole dose curve; as a rule, active = well fitted curve in the direction sought with a large enough effect; inconclusive = small, poorly fitted or top-dose-only effect, or another doubt; inactive = no such curve, though single readings can be large; an effect the other way counts as inactive or inconclusive. Potency is the fitted concentration of half-maximal effect.

Results for CCOc1ccc2nc(COC(=O)c3ccncc3)c(C(=O)c3ccccc3)[n+]([O-])c2c1 ?
SARS PLP yeast: -0.4%; Pf growth 96h: 40.6%; Pf growth 48h: 102.0%; HCV inhibitor: 7.6%; NS1 function inh: -3.8%; AMA1-RON2 inh: 1.1%

How did COc1cc(C(=O)Oc2ccccc2/C=N/NC(=O)c2ccc(Cl)cc2Cl)cc(OC)c1OC do in these assays?
SARS PLP yeast: -2.8%; Pf growth 96h: inconclusive; Pf growth 48h: 6.57µM*; HCV inhibitor: inconclusive; NS1 function inh: 3.7%; AMA1-RON2 inh: -13.3%

Results for O=P(O)(CCc1ccccn1)CN1CCOCC1 ?
SARS PLP yeast: 1.2%; Pf growth 96h: 5.22µM*; HCV inhibitor: 11.6%; NS1 function inh: 2.4%; AMA1-RON2 inh: 27.9%

How did COc1cc(C(=O)NCC2CCCO2)ccc1OCc1ccc(Cl)cc1Cl (stereo unspecified) do in these assays?
SARS PLP yeast: 1.6%; Pf growth 96h: 11.7µM*; Pf growth 48h: 11.7µM*; HCV inhibitor: inconclusive; AMA1-RON2 inh: 0.9%

What do the screens show for `C[C@H](CO)N1C[C@H](C)[C@@H](CN(C)C(=O)Nc2ccc(C(F)(F)F)cc2)Oc2c(NC(=O)Nc3ccccc3)cccc2C1=O`?
SARS PLP yeast: 5.5%; HCV inhibitor: -14.0%; AMA1-RON2 inh: -9.5%

What do the screens show for `COc1cccc(/C=C/C(=O)Nc2ccc(OC)nc2)c1`?
SARS PLP yeast: -48.5%; Pf growth 96h: 4.7%; Pf growth 48h: 18.6%; HCV inhibitor: 4.5%; NS1 function inh: -42.9%; AMA1-RON2 inh: 0.3%

What do the screens show for `Nc1ccc2c(c1)N1CCN=C1S2`?
SARS PLP yeast: 1.0%; Pf growth 96h: 15.1%; Pf growth 48h: 19.1%; HCV inhibitor: 4.1%; NS1 function inh: 1.7%; AMA1-RON2 inh: inconclusive

How did CC(=O)c1c(O)c2ccccc2n(Cc2ccccc2)c1=O do in these assays?
SARS PLP yeast: -1.7%; Pf growth 96h: 13.1µM*; Pf growth 48h: inconclusive; HCV inhibitor: -29.8%; NS1 function inh: -7.0%; AMA1-RON2 inh: 38.8%

How did CCc1c(-c2ccccc2)nc2sc3c(c2c1N)CCCC3 do in these assays?
SARS PLP yeast: -4.7%; Pf growth 96h: inconclusive; Pf growth 48h: -10.6%; HCV inhibitor: 25.1µM*; NS1 function inh: -7.5%; AMA1-RON2 inh: -3.0%

Results for O=C(/C=C/c1cn(CC(O)CN2CCCCC2)c2ccccc12)c1ccccc1 (stereo unspecified) ?
SARS PLP yeast: 0.7%; Pf growth 96h: inconclusive; Pf growth 48h: 13.1µM*; HCV inhibitor: inconclusive; NS1 function inh: 0.5%; AMA1-RON2 inh: -25.7%

What do the screens show for `Cc1ccc(C(=O)C(c2ccccc2)N2Cc3ccccc3C2=N)cc1` (stereo unspecified)?
SARS PLP yeast: -86.4%; Pf growth 96h: 10.4µM*; Pf growth 48h: inconclusive; HCV inhibitor: inconclusive; NS1 function inh: -33.7%; AMA1-RON2 inh: inconclusive

Results for CN(C)CCSc1nc(-c2ccccc2)nc2c1CCC2 ?
SARS PLP yeast: -11.8%; Pf growth 96h: inconclusive; Pf growth 48h: -22.3%; HCV inhibitor: -6.7%; NS1 function inh: 0.6%; AMA1-RON2 inh: 0.0%

What do the screens show for `CC(=O)N1c2ccc(S(=O)(=O)N3CCC(C(=O)N4CCN(c5ccccc5F)CC4)CC3)cc2CC1C` (stereo unspecified)?
SARS PLP yeast: 2.3%; Pf growth 96h: inconclusive; Pf growth 48h: inconclusive; HCV inhibitor: inconclusive; NS1 function inh: -4.8%; AMA1-RON2 inh: 18.4%

Results for O=C(NCc1cccc2ccccc12)c1cccs1 ?
SARS PLP yeast: 0.5%; Pf growth 96h: 39.0%; Pf growth 48h: 43.3%; HCV inhibitor: 12.8%; AMA1-RON2 inh: 9.0%

Results for O=C1C=C(c2cccc(Cl)c2O)C[C@@H](c2ccc3c(c2)OCO3)C1 ?
SARS PLP yeast: 2.2%; Pf growth 96h: inconclusive; Pf growth 48h: 11.7µM*; HCV inhibitor: 22.5%; AMA1-RON2 inh: -24.3%

How did CCOC(=O)c1c(-c2cccs2)csc1NC(=O)CNCCN1CCOCC1 do in these assays?
SARS PLP yeast: 2.1%; Pf growth 96h: 11.7µM*; Pf growth 48h: inconclusive; NS1 function inh: 0.5%

Results for Cc1ccccc1OCCCC(=O)Nc1nccs1 ?
SARS PLP yeast: 12.1%; Pf growth 96h: -4.6%; HCV inhibitor: 11.2µM*; NS1 function inh: -17.2%; AMA1-RON2 inh: -0.6%

How did CCOc1ccccc1C(=O)Nc1cccc2ccccc12 do in these assays?
SARS PLP yeast: -6.2%; Pf growth 96h: 80.2%; Pf growth 48h: -7.8%; HCV inhibitor: inconclusive; NS1 function inh: 3.4%; AMA1-RON2 inh: 8.1%

Results for C/C(CC(=O)Nc1ccc(Cl)c(Cl)c1)=N\NC(N)=S ?
SARS PLP yeast: 12.3%; Pf growth 96h: 5.8%; Pf growth 48h: 13.1µM*; HCV inhibitor: inconclusive; NS1 function inh: 16.6%; AMA1-RON2 inh: 35.7%

Results for COc1cc2c(cc1OC)C1O[C@](c3ccsc3)(C2)Oc2c1c(=O)oc1ccc(F)cc21 ?
SARS PLP yeast: 5.3%[6.58 µM]; Pf growth 96h: inconclusive; Pf growth 48h: 1.51µM*; NS1 function inh: inconclusive

How did CCCOc1ccccc1C1C(C(=O)OC)=CN(C(C)C)C=C1C(=O)OC do in these assays?
SARS PLP yeast: 0.7%; Pf growth 48h: 13.1µM*; HCV inhibitor: -17.7%; NS1 function inh: -61.4%; AMA1-RON2 inh: 61.3%

What do the screens show for `O=C(c1n[nH]c2ccccc12)N1CCOCC1`?
SARS PLP yeast: -1.0%; Pf growth 96h: 14.7µM*; Pf growth 48h: 8.9%; HCV inhibitor: 4.6%; NS1 function inh: 7.1%; AMA1-RON2 inh: 6.1%

How did CCOCCCNC(=O)c1cc(=O)n(Cc2cccc(C)c2)c2ccccc12 do in these assays?
SARS PLP yeast: 0.9%; Pf growth 96h: 9.7%; Pf growth 48h: inconclusive; HCV inhibitor: -22.9%; AMA1-RON2 inh: -0.5%

Results for C/C(Cl)=C/Cc1c(C)[nH]c2c(ccc3ccccc32)c1=O ?
SARS PLP yeast: -1.1%; Pf growth 96h: -32.4%; Pf growth 48h: 0.185µM*; HCV inhibitor: inconclusive; NS1 function inh: 12.2%; AMA1-RON2 inh: 7.5%
